# Results filed as inconclusive are left out. Activity calls are given as the source filed them. The calls were made as follows, unless noted: active = hit-call score of the fitted dose curve at least 0.9, where 1 is the maximum; inactive = score below 0.9.
# Assays:
# [1] = target: Estrogen receptor (Homo sapiens) (UniProt P03372); assay: CCTE_Deisenroth_AIME_384WELL_LUC_Active: CCTE's 384-well Estrogen Receptor Transactivation Assay with AIME metabolic competence (ERTA luciferase; metabolism positive), Deisenroth Lab (AID 2284030; active = hit-call score of the fitted dose curve at least 0.9, where 1 is the maximum)
# How it was run: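 In this metabolism-positive format, a 2-hour exposure to alginate-immobilized rat S9 precedes a 24 hour luciferase transactivation readout in VM7Luc4E2 cells. Dosing spans 10 concentrations from 0.002 to 200 uM.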
# [2] = CCTE_Shafer_MEA_dev_firing_rate_mean: CCTE's Neural Network Formation Assay for Mean Firing Rate, Shafer Lab (AID 2284031);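 also: AUC of well mean spike rate recorded on DIV 5 7 9 and 12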;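 as to AC50: curve fitted for loss of firing so AC50 reflects decreased mean firing rate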
# How it was run: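 Developing rat cortical networks on MEA plates undergo 12-day compound exposure. Firing frequency, averaged across active electrodes, is integrated as area under the curve over four recording days, referenced to DMSO.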
# [3] = CCTE_Shafer_MEA_dev_per_burst_spike_percent: CCTE's Neural Network Formation Assay for Percent of Spikes in a Burst, Shafer Lab (AID 2284032);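 as to AC50: fitted as a decrease in burst spike percentage below DMSO baseline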
# How it was run: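 Rat primary cortical neurons on 16-electrode MEA wells, dosed from plating day 0 for 12 days with renewal on DIV 5 and 9; spikes-in-bursts percentage averaged over bursting electrodes, collapsed as AUC across days 5, 7, 9, 12; loss direction versus DMSO.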
# [4] = CCTE_Shafer_MEA_acute_cross_correlation_area: CCTE's Neural Acute Assay for Area of Cross Correlation, Shafer Lab (AID 2284024);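 also: area under pooled inter-electrode spike cross-correlation near zero lag as percent change from own baseline; curves fitted for loss of cross-correlation area so actives lower synchrony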
# How it was run: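 Acute exposure of mature rat cortical networks (day 13 or 15 post-plating) to 0.03-40 uM compound. Spontaneous spiking on MEA, 40 min pre- and post-dose at 37 C.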
# [5] = CCTE_Shafer_MEA_acute_cross_correlation_HWHM: CCTE's Neural Acute Assay for Cross Correlation at Half Width at Half Maximum, Shafer Lab (AID 2284026);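 also: percent change per well from pre-dose baseline in spike cross-correlogram half width; hits are a decrease in cross-correlogram half width relative to DMSO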
# How it was run: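 Primary cortex (rat), MEA, DIV 13/15; compound 0.03-40 uM; 40 min pre + 40 min post at 37 C; spike threshold 8x rms; wells need ≥10 active electrodes; endpoint = % change in cross-correlogram HWHM vs baseline, DMSO negative control.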
# [6] = CCTE_Shafer_MEA_acute_synchrony_index: CCTE's Neural Acute Assay for Synchrony, Shafer Lab (AID 2284027);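 also: fitted for loss of signal so actives lower synchrony relative to DMSO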
# Procedure: CCTE_Shafer_MEA_acute assay is conducted using Axion Biosystems 48 well microelectrode array (MEA) plates and Maestro recording system. Each well of the MEA plate contains a grid of 16 microelectrodes embedded in the culture surface. Electrically active cells, such as neurons, can be cultured over the electrodes, and electrical activity in these cells can be recorded extracellularly. The spontaneous firing of neurons is captured from each electrode on a microsecond timescale providing both temporally and spatially precise data. […] The CCTE_Shafer_MEA_acute assay uses primary cultures of rat cortical neurons. […] The recordings before and after chemical treatment are used to calculate a percent change in the synchrony index in each well.Data from the assay component CCTE_Shafer_MEA_acute_synchrony_index was analyzed into 1 assay endpoint. This assay endpoint, CCTE_Shafer_MEA_acute_synchrony_index, was analyzed in the negative analysis fitting direction relative to DMSO as the negative control and baseline of activity. […]
# Spontaneous activity in the cortical cultures was recorded using an Axion Biosystems Maestro 768 channel amplifier and Axion Integrated Studios (AxIS) v1.8 (or later) software. […] Any electrodes with rms noise levels greater than 5 uV were grounded (e.g., no data were recorded). […] Baseline activity (40 min) was recorded before the addition of each compound. […]
# [7] = target: Estrogen receptor (Homo sapiens) (UniProt P03372); assay: CCTE_Deisenroth_AIME_96WELL_LUC_Active: CCTE's 96-well Estrogen Receptor Transactivation Assay with AIME metabolic competence (ERTA luciferase; metabolism positive), Deisenroth Lab (AID 2284023; active = hit-call score of the fitted dose curve at least 0.9, where 1 is the maximum)
# Procedure: CCTE_Deisenroth_AIME_96WELL (AIME metabolism assay) is a cell-based, single-readout assay that uses VM7Luc4E2, a human mammary gland/breast cell line, with measurements taken at 24 hour after chemical dosing in a 96-well plate.CCTE_Deisenroth_AIME_96WELL_LUC_Active is one of four assay components measured or calculated from the CCTE_Deisenroth_AIME_96WELL assay. It is designed to make measurements of luciferase induction, a form of inducible reporter, as detected with bioluminescence signals by luciferase-coupled ATP quantitation technology.CCTE_Deisenroth_AIME_96WELL_LUC_Active is a component of the CCTE_Deisenroth_AIME_96WELL assay that measures the effect of retroftting the VM7Luc ERTA assay with the Alginate Immobolization of Metabolic Enzymes (AIME) metabolism method. AIME is optimized to impart phase I hepatic metabolism using phenobarbital/beta-naphthoflavone induced hepatic S9 from male Sprague Dawley rats. Parent chemicals are incubated for 2 hours in the AIME assay prior to transfer to the VM7Luc ERTA assay plate. […] This endpoint evaluates reporter induction in metabolism positive mode. […] This assay endpoint, CCTE_Deisenroth_AIME_96WELL_LUC_Active, was analyzed in the positive analysis fitting direction relative to 17beta-estradiol as the positive control in the ERTA assay. […]
# [8] = target: Estrogen receptor (Homo sapiens) (UniProt P03372); assay: CCTE_Deisenroth_AIME_96WELL_LUC_Inactive: CCTE's 96-well Estrogen Receptor Transactivation Assay without AIME metabolic competence (ERTA luciferase; metabolism negative), Deisenroth Lab (AID 2284025; active = hit-call score of the fitted dose curve at least 0.9, where 1 is the maximum)
# How it was run: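 VM7Luc4E2 breast cells, luciferase read 24 h after dosing with medium pre-incubated 2 h on alginate-water lids (metabolism negative). 10-point series 0.002–200 uM, single technical replicate, n≥4; fit relative to 17beta-estradiol.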
# [9] = CCTE_Deisenroth_AIME_96WELL_CTox_Active: Cytotoxicity Assessment (CTOX) in CCTE's 96-well Estrogen Receptor Transactivation Assay with AIME metabolic competence (metabolism positive), Deisenroth Lab (AID 2284028; active = hit-call score of the fitted dose curve at least 0.9, where 1 is the maximum)
# How it was run: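 Chemicals (0.002–200 uM) were first incubated 2 h with alginate-immobilized phenobarbital/beta-naphthoflavone-induced male rat liver S9; conditioned medium then went onto VM7Luc4E2 cells for 24 h, with viability read by protease-substrate fluorescence, fitted bidirectionally.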
# [10] = CCTE_Deisenroth_AIME_96WELL_CTox_Inactive: Cytotoxicity Assessment (CTOX) in CCTE's 96-well Estrogen Receptor Transactivation Assay without AIME metabolic competence (metabolism negative), Deisenroth Lab (AID 2284029; active = hit-call score of the fitted dose curve at least 0.9, where 1 is the maximum)
# How it was run: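 Chemicals (10-point series, 0.002-200 uM) were incubated 2 h with alginate-water microspheres lacking S9. The conditioned medium was then transferred onto VM7Luc4E2 cells for 24 h. Viability was measured by protease-substrate cleavage to a fluorescent probe, with loss of signal fitted bidirectionally; n≥4 experimental replicates.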
# Chain of Estrogen receptor (Homo sapiens) (P03372 whole entry, looked up): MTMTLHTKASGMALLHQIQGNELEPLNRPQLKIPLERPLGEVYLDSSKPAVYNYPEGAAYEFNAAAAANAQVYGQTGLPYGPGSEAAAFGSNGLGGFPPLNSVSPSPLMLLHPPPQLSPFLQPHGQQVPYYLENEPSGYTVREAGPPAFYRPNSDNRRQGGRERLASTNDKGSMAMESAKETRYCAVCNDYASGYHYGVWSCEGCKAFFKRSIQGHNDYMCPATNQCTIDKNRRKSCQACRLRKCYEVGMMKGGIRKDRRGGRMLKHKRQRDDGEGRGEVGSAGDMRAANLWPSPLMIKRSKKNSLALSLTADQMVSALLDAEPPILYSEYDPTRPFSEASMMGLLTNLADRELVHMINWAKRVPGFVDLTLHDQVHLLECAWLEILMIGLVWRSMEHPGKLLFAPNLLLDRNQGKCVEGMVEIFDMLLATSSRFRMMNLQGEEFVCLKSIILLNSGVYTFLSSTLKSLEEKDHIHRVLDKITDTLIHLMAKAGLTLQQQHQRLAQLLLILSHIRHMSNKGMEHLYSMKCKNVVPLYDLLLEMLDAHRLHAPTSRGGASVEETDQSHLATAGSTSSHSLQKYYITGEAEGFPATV
structure (smiles),measurement,setting,value
CC(=O)CCC(C)C,outcome,[1],inactive
CO[Si](C)(CCC(F)(F)C(F)(F)C(F)(F)C(F)(F)C(F)(F)C(F)(F)F)OC,outcome,[2],inactive
same,outcome,[3],inactive
OCC1CCCO1 (centres undefined),outcome,[1],inactive
O=C1C=CC(=O)N1c1ccccc1,outcome,[1],inactive
CCCCCCCC/C=C\CCCCCCCC(=O)OCC(O)CO (centres undefined),outcome,[1],inactive
OCC(F)(F)C(F)(F)C(F)(F)C(F)(F)C(F)(F)C(F)(F)CO,outcome,[2],inactive
same,outcome,[3],inactive
CCCCOC(=O)C(C)O (centres undefined),outcome,[1],inactive
CNS(=O)(=O)C(F)(F)C(F)(F)C(F)(F)C(F)(F)C(F)(F)C(F)(F)C(F)(F)C(F)(F)F,outcome,[2],inactive
same,outcome,[3],inactive
C=CC(=O)OCCC(F)(F)C(F)(F)C(F)(F)C(F)(F)F,outcome,[2],inactive
same,outcome,[3],inactive
O=C(O)C(F)(F)C(F)(F)C(F)(F)OC(F)(F)F,outcome,[2],inactive
same,outcome,[3],inactive
NC(=O)C(F)(F)C(F)(F)C(F)(F)C(F)(F)C(N)=O,outcome,[2],inactive
same,outcome,[3],inactive
OCC(F)(F)C(F)(F)C(F)(F)CO,outcome,[2],inactive
same,outcome,[3],inactive
OCCCCC(F)(F)C(F)(F)C(F)(F)C(F)(F)F,outcome,[2],inactive
same,outcome,[3],inactive
NC(=O)C(F)(F)C(F)(F)C(F)(F)C(F)F,outcome,[2],inactive
same,outcome,[3],inactive
OC(O)C(F)(F)C(F)(F)F,outcome,[2],inactive
same,outcome,[3],inactive
CC(C)(C)c1cc(Cc2cc(C(C)(C)C)c(O)c(C(C)(C)C)c2)cc(C(C)(C)C)c1O,outcome,[1],inactive
O=S(=O)(O)CCC(F)(F)C(F)(F)C(F)(F)C(F)(F)F,outcome,[2],inactive
same,outcome,[3],inactive
FC(F)(F)C(F)(F)C(F)(F)C(F)(F)C(F)(F)C(F)(F)C(F)(F)CCI,outcome,[2],inactive
same,outcome,[3],inactive
NC(O)(C(F)(F)F)C(F)(F)F,outcome,[2],inactive
same,outcome,[3],inactive
OCC(F)(F)C(F)(F)C(F)(F)C(F)(F)C(F)(F)C(F)(F)C(F)(F)C(F)(F)CO,outcome,[2],inactive
same,outcome,[3],inactive
CCN=C1C=CC(=C(c2ccc(N(CC)CC)cc2)c2ccc(N(CC)CC)cc2)c2ccccc21,AC50,[4],0.302 µM (active)
same,AC50,[5],0.883 µM (active)
same,AC50,[6],0.541 µM (active)
N#Cc1ccccc1O,outcome,[1],inactive
O=C(c1ccccc1)c1ccc(O)cc1O,AC50,[1],42.3 µM (active)
C=CC(=O)OCC(F)(F)C(F)(F)C(F)(F)COC(=O)C=C,AC50,[2],4.71 µM (active)
same,AC50,[3],4.39 µM (active)
NC(=O)C(F)(F)C(F)(F)C(F)(F)F,outcome,[2],inactive
same,outcome,[3],inactive
Cc1ccc(O)c(-n2nc3ccccc3n2)c1,AC50,[7],21.7 µM (active)
same,AC50,[8],10.2 µM (active)
same,outcome,[9],inactive
same,outcome,[10],inactive
same,AC50,[1],51.3 µM (active)
CCN(CCO)S(=O)(=O)C(F)(F)C(F)(F)C(F)(F)C(F)(F)C(F)(F)C(F)(F)C(F)(F)C(F)(F)F,outcome,[2],inactive
same,outcome,[3],inactive
O=S(=O)(O)CCC(F)(F)C(F)(F)C(F)(F)C(F)(F)C(F)(F)C(F)(F)C(F)(F)C(F)(F)F,outcome,[2],inactive
same,outcome,[3],inactive
CCOC(OCC)OCC,outcome,[1],inactive
OCC(O)CC(F)(F)C(F)(F)C(F)(F)C(F)(F)F (centres undefined),outcome,[2],inactive
same,outcome,[3],inactive
CCCCC(CC)COC(=O)c1ccc(N(C)C)cc1 (centres undefined),outcome,[7],inactive
same,AC50,[8],16.2 µM (active)
same,outcome,[9],inactive
same,outcome,[10],inactive
